Source: PubChem BioAssay AID686979 (National Center for Advancing Translational Sciences (NCATS), 2013)
The whole screen tested about 420,000 compounds, of which about 50,000 (12%) were called active. Where a call stands in place of a potency, no number is given. About 26% were inconclusive and are not listed. Calls come from the whole dose curve; as a rule, active = well fitted inhibition curve with a large enough effect; inconclusive = small, poorly fitted or top-dose-only effect; inactive = flat fitted curve, though single readings scatter. Only a selection was taken, and actives are over-represented in it overall.
Potency is the fitted concentration of half-maximal effect.

Assay: qHTS for Inhibitors of human tyrosyl-DNA phosphodiesterase 1 (TDP1): qHTS in cells in presence of CPT; note: nearly all actives have a fitted effect of over 55% in size
Conditions: chicken DT40 Tdp1-/-;hTDP1 cells + 20 nM CPT, ATP luminescence, 48 h; series mostly up to 46.2 µM
In short: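 Chicken DT40 Tdp1-/- cells complemented with human TDP1, 400 cells/well, exposed to compounds plus 20 nM camptothecin for at least 48 h at 37 C; viability read as ATP content by CellTiter-Glo luminescence.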
With CN1CCN(c2ccc(NC(=O)c3ccccc3)cc2)CC1 the Potency was “inactive”.
In the case of N#C/C(=C\c1ccccc1F)c1nc2ccccc2c(=O)[nH]1, the Potency is reported as “inactive”.
In the case of Cc1cc(NC(=O)CCC(=O)N(c2cccc(F)c2)C(C(=O)NC2CCCC2)c2ccncc2)no1 (centres undefined), the Potency is reported as “inactive”.
With Cc1ccc(C(=O)OCC(=O)Nc2ccc(Cl)cn2)cc1S(=O)(=O)N1CCOCC1 the Potency was “inactive”.
In the case of COc1ccc(C2=CC(c3ccccc3Cl)n3nc(-c4ccc(Cl)cc4)nc3N2)cc1 (centres undefined), the Potency is reported as “inactive”.
For CCOc1ccc(NC(=S)N2CCC(NC(=O)c3ccccc3)CC2)cc1, the Potency was “inactive”.
With CCOC(=O)C(Cc1ccccc1)NC(=O)CCC(=O)c1ccc(OC)cc1 (centres undefined) the Potency was “inactive”.
For O=C(c1cc2ccccc2o1)N1CCN(S(=O)(=O)c2ccc(Cl)s2)CC1, the Potency was 18.4 µM (active).
In the case of NS(=O)(=O)c1ccc(CCNC(=O)CNC(=O)Cc2ccccc2)cc1, the Potency is reported as “inactive”.
For CN(C)c1ccc(S(=O)(=O)NCC(=O)NCC2CCCCC2)cc1[N+](=O)[O-], the Potency was “inactive”.
For COC(C(=O)NCc1ccccc1C)c1ccccc1 (centres undefined), the Potency was “inactive”.
With COc1cccc2sc(NNC(=O)c3nc4ccccc4s3)nc12 the Potency was 5.17 µM (active).
With CC(C)N(C(=O)CSc1nc(COc2ccccc2)nc2ccccc12)C(C)C the Potency was 23.1 µM (active).
In the case of Cc1c(OC(C)C(=O)N[C@@H](Cc2ccccc2)C(=O)O)ccc2c3c(c(=O)oc12)CCCC3 (some centres undefined), the Potency is reported as “inactive”.
For C[C@H](CO)N1C[C@H](C)[C@H](CN(C)C(=O)c2ccncc2)OCc2ccccc2-c2c(n(C)c3ccccc23)C1=O, the Potency was “inactive”.
For c1ccc(C2=Nc3cccc4cccc(c34)N2)cc1, the Potency was 7.31 µM (active).
In the case of O=C(c1ccccc1Cl)N(Cc1ccccc1F)N1C(=O)CCCC1=O, the Potency is reported as “inactive”.
For O=C(NNS(=O)(=O)c1ccc(F)cc1)c1ccc([N+](=O)[O-])cc1Cl, the Potency was “inactive”.
With CCc1cc(=O)oc2c(C)c(OCC(=O)NCCN3CCOCC3)ccc12 the Potency was 23.1 µM (active).
In the case of COc1ccccc1CNCc1ccc(C(=O)O)s1, the Potency is reported as “inactive”.
With CC(NC(=O)Nc1ccccc1)C(c1cccs1)N1CCN(c2ccccc2)CC1 (centres undefined) the Potency was 13 µM (active).
In the case of Cn1cc(S(=O)(=O)Nc2ccc(Cl)cc2Cl)c(=O)n(C)c1=O, the Potency is reported as 20.6 µM (active).
With CC(C)CC1C(=O)N(Cc2cn(Cc3ccco3)nn2)CCS(=O)(=O)N1Cc1ccc(-c2ccc(Cl)c(Cl)c2)cc1 (centres undefined) the Potency was 18.4 µM (active).
In the case of CCc1ccccc1NC(=O)CN(C)C(=O)c1cc(C2CC2)nn1-c1ccccc1, the Potency is reported as “inactive”.
With Cc1cccc(C)c1NC(=O)CSc1nc2c([nH]1)c(=O)n(C)c(=O)n2C the Potency was “inactive”.
With O=C(NCc1cccc(Cl)c1)C1=CC=CN2CCS(=O)(=O)N=C12 the Potency was “inactive”.
For O=c1ccc2c(-c3ccccc3S(=O)(=O)O)c3ccc(O)c(O)c3oc-2c1O, the Potency was 16.4 µM (active).
For CC(=O)NCCc1ccc(S(=O)(=O)Nc2ccc(C)c(S(=O)(=O)N3CCOCC3)c2)cc1, the Potency was “inactive”.
In the case of O=C(Nc1ccc(Br)cn1)c1ccc([N+](=O)[O-])cc1Cl, the Potency is reported as “inactive”.
In the case of COc1ccc(C/C(C)=N/NC(=O)c2cc(C)oc2C)cc1, the Potency is reported as “inactive”.
In the case of CC(CCn1cccn1)NC(=O)CCc1nnc(CCc2ccccc2)o1 (centres undefined), the Potency is reported as “inactive”.
For CCCc1c(C)nc2c(Br)cccc2c1Cl, the Potency was “inactive”.
In the case of COc1ccc(N2CCC(CNC(=S)Nc3c(C)cccc3C)C2)cc1 (centres undefined), the Potency is reported as 23.1 µM (active).
For C=CC1=C(C(=O)O)N2C(=O)[C@@H](NC(=O)/C(=N/OCC(=O)O)c3csc(N)n3)[C@H]2SC1, the Potency was “inactive”.
For CC(Oc1ccc2c(-c3ccccc3)cc(=O)oc2c1)C(=O)NC(Cc1c[nH]c2ccccc12)C(=O)O (centres undefined), the Potency was “inactive”.
In the case of Cc1c(NC(=O)C(C)Oc2cccc(Cl)c2)c(=O)n(-c2ccccc2)n1C (centres undefined), the Potency is reported as “inactive”.
In the case of Cc1ccc(OC(=O)CCC(=O)Nc2ccc(Br)cc2)cc1, the Potency is reported as “inactive”.
In the case of O=C(O)c1ccc2c(c1)N(Cc1ccc(F)cc1)C(=O)c1ccccc1S2=O (centres undefined), the Potency is reported as 11.6 µM (active).
With CC(=O)Nc1nc(C)c(-c2csc(Nc3ccc(S(N)(=O)=O)cc3)n2)s1 the Potency was “inactive”.
With CN1CCN(c2ccc(CNS(=O)(=O)c3cccc(F)c3)cc2)CC1 the Potency was “inactive”.
For O=C(Nc1cccc2cccnc12)c1cccc2c(Br)cccc12, the Potency was “inactive”.
With Cc1cc(C)c2c(Cn3ccnc3)cc(=O)oc2c1 the Potency was “inactive”.
For CCCN1CCN(CCCNC(=O)c2cnn(-c3ccc(C)cc3)c2-n2cccc2)CC1, the Potency was “inactive”.
In the case of O=C(Nn1cnc2ccccc2c1=O)c1ccccc1, the Potency is reported as “inactive”.
For COc1ccccc1-n1c(-c2cc(-c3ccco3)[nH]n2)n[nH]c1=S, the Potency was “inactive”.
In the case of O=C(OCC(=O)N1CCCCCC1)c1cccc(Cl)c1Cl, the Potency is reported as “inactive”.
With COc1ccc(C(=O)CC(=O)c2ccc(C)cc2)c(O)c1 the Potency was 4.61 µM (active).
In the case of COc1ccc(-c2nnc(SC(C)C#N)o2)cc1 (centres undefined), the Potency is reported as “inactive”.
With O=C(OCc1cn(-c2ccc(Cl)c(Cl)c2)nn1)c1ccccc1Cl the Potency was “inactive”.
For COc1cccc(CNC(=O)C2CCN(S(=O)(=O)c3ccc4c(ccn4C)c3)CC2)c1, the Potency was “inactive”.
For Cc1nc2ccc(S(=O)(=O)NC(C(=O)NCc3ccccc3Cl)C(C)C)cc2s1 (centres undefined), the Potency was “inactive”.
For CN(C(=O)c1ccc(NC(=O)Cc2cccc(NC(=O)C3CCN(C(=O)c4ccccc4)CC3)c2)cc1)C1CC1, the Potency was “inactive”.
For CC(Oc1ccc(Cl)cc1)C(=O)Nc1ncccn1 (centres undefined), the Potency was “inactive”.
With O=C(CC12CC3CC(CC(C3)C1)C2)NCc1ccco1 the Potency was “inactive”.
For COc1ccc(S(=O)(=O)N2CCCCCC2)cc1NC(=O)Cc1ccc(OC)c(OC)c1, the Potency was “inactive”.
With COc1ccc(-n2c(=O)c3ccccc3n(Cc3ccccc3Cl)c2=O)cc1 the Potency was “inactive”.
In the case of COc1ccc(C(=O)N/N=C2\CCS(=O)(=O)c3ccc(F)cc32)cc1OC, the Potency is reported as 18.4 µM (active).
With O=C(NCC(=O)N(c1ccccc1)C(C(=O)NCC1CCCO1)c1ccccc1)c1cccs1 (centres undefined) the Potency was “inactive”.
With CCOC(=O)c1c(NC(=O)CSc2cn(CCNC(=O)c3cccc(C(F)(F)F)c3)c3ccccc23)sc2c1CCC2 the Potency was “inactive”.
For O=C1NCC(c2ccccc2)(c2ccccc2)C(=O)N1, the Potency was “inactive”.
In the case of CCO[C@H]1OC(C(=O)N2CCOCC2)=C[C@@H](c2ccc3c(c2)OCO3)[C@@H]1CCCO, the Potency is reported as “inactive”.
With O=C(CN1C(=O)NC2(CCCCCC2)C1=O)NCc1ccc(F)cc1 the Potency was “inactive”.
For COCOCCn1cc(CN2CCS(=O)(=O)N(Cc3ccc(-c4ccc(OC)cc4)cc3)C(CC(C)C)C2=O)nn1 (centres undefined), the Potency was 16.4 µM (active).
With O=C(OCC(=O)N1CCOCC1)c1ccc2ccccc2c1 the Potency was “inactive”.
For COc1ccc(CNC(=O)CCCn2nc(C)c([N+](=O)[O-])c2C)cc1, the Potency was “inactive”.
In the case of O=C(CSc1nc2ccccc2s1)Nc1ccc(C(=O)O)cc1, the Potency is reported as “inactive”.
With N/C(=N\OC(=O)CCCC(=O)O)c1ncc(C(F)(F)F)cc1Cl the Potency was “inactive”.
In the case of O=C(c1ccncc1)N1CCC2(CCCN(C(c3ccccc3)c3ccccc3)C2)CC1, the Potency is reported as 16.4 µM (active).
For CCOc1ccc(C(=O)Nc2ccc3nc4c(c(Nc5ccccc5OC)c3c2)CCCC4)cc1, the Potency was 4.11 µM (active).
With Nc1ccc2c(c1)C(O)c1ccc(Cl)cc1-2 (centres undefined) the Potency was “inactive”.
With CCS(=O)(=O)Nc1ccc(C(=O)NCCSc2ccccc2)cc1 the Potency was “inactive”.
With COc1ccc2c(C(=O)c3ccc(C)cc3)n(CCC(N)=O)[n+]([O-])c2c1 the Potency was “inactive”.
For N#CC(Cc1cc2ccccc2n1S(=O)(=O)c1ccccc1)OCc1ccccc1 (centres undefined), the Potency was “inactive”.
In the case of Cc1cccc(N2CCN(c3ccc(C(N)=O)cc3[N+](=O)[O-])CC2)c1C, the Potency is reported as “inactive”.
In the case of Cc1cccc(C)c1NC(=O)COC(=O)c1ccccc1O, the Potency is reported as “inactive”.
With CCN(CC(=O)NCc1ccc(Cl)cc1)C(=O)c1c(C)noc1C the Potency was “inactive”.
With Cc1cccnc1NC(=O)CSc1nnc(COc2ccc(C(C)C)cc2)n1C the Potency was “inactive”.
For CCOc1ccc(NC(=O)Cn2c(=O)n(CCCC(=O)NCc3ccc4c(c3)OCO4)c(=O)c3ccccc32)cc1, the Potency was “inactive”.
In the case of O=c1[nH]snc1-c1c(Cl)cccc1Cl, the Potency is reported as “inactive”.
With O=C(CNC(=O)COc1ccccc1)NCCc1ccccn1 the Potency was “inactive”.
With COC(=O)c1ccc(/C=C/c2c(-c3ccc(OC)cc3)sc3ccccc23)cc1 the Potency was 14.6 µM (active).
For COc1ccc(S(=O)(=O)N2CCN(CC(=O)N3CCNC3=O)CC2)cc1OC, the Potency was “inactive”.
In the case of CC(C)NS(=O)(=O)c1ccc(CCC(=O)N2CCOCC2)cc1, the Potency is reported as “inactive”.
With O=[N+]([O-])/C=C/c1ccc2c(ccn2Cc2ccccc2)c1 the Potency was 3.26 µM (active).
With COc1ccc(C(=O)Nc2ncc3c(n2)-c2ccccc2CC3)cc1 the Potency was “inactive”.
For Nc1nonc1-n1nnc(C(=O)N/N=C/c2ccc(Cl)cc2)c1-c1ccc2c(c1)OCO2, the Potency was “inactive”.
In the case of Cc1ccccc1C(=O)N1CCN(c2ccc(NC(=O)c3cccs3)cc2)CC1, the Potency is reported as 18.4 µM (active).
In the case of O=C(NCC(=O)N1CCCC(C(F)(F)F)C1)c1ccccc1F (centres undefined), the Potency is reported as “inactive”.
For Cc1ccc(S(=O)(=O)N2CCN(c3ccccc3)CC2)cc1C, the Potency was “inactive”.
In the case of O=C1CN(C(=O)c2ccccc2F)C(c2ccc(F)cc2)c2cc(F)ccc2N1 (centres undefined), the Potency is reported as “inactive”.
In the case of CC(C)(C)C(=O)COC(=O)c1cc(S(=O)(=O)N2CCCCC2)ccc1N1CCOCC1, the Potency is reported as “inactive”.
In the case of COc1ccc(OC)c(-c2csc(-c3cccs3)n2)c1, the Potency is reported as “inactive”.
For C=CCc1cc(C)ccc1OCCCn1ccnc1, the Potency was “inactive”.
In the case of COc1ccccc1-c1nc(NCc2cccs2)c2ccccc2n1, the Potency is reported as 16.4 µM (active).
In the case of COc1ccc(CCNC(=S)NC(=O)/C=C/c2ccc(C)cc2)cc1OC, the Potency is reported as “inactive”.
In the case of COc1ccc(CCNCc2c(-c3ccccc3)n(C)c3ccccc23)cc1, the Potency is reported as 16.4 µM (active).
With Nc1nnc(SCC(=O)OCc2ccc(Cl)c(Cl)c2)s1 the Potency was “inactive”.
For CC(=O)c1c(C)[nH]c(C(=O)OCC(=O)Nc2cc(S(=O)(=O)N3CCCCC3)ccc2C)c1C, the Potency was “inactive”.
For CC1CCCN(C(C(=O)Nc2ccc(C(C)C)cc2)c2ccc3c(c2)OCO3)C1 (centres undefined), the Potency was 18.4 µM (active).
In the case of CC(C)CNS(=O)(=O)c1ccc(C(=O)Nc2ccc3c(c2)OCO3)cc1, the Potency is reported as “inactive”.
With CNc1ccc(NC(C)=O)cc1[N+](=O)[O-] the Potency was “inactive”.
For CCn1c(CNC(=O)c2ccccc2)nnc1SCC(=O)N1CCN(c2ccccc2)CC1, the Potency was “inactive”.
For O=C(C[C@H]1C(=O)N(c2ccc(F)c(F)c2)C[C@@H]1Cc1ccccc1)Nc1ccccc1, the Potency was 11.2 µM (active).
For Cc1ccc(COc2ccc(C(=O)NN)cc2)cc1, the Potency was “inactive”.
With COc1ccc(CCNC(=O)C2CCCN2C(=O)Nc2ccccc2)cc1OC (centres undefined) the Potency was “inactive”.
For CCNC(=O)N1CCCC(C(=O)c2ccc(-c3ccccc3)cc2)C1 (centres undefined), the Potency was 20.6 µM (active).
For Cc1cc(NS(=O)(=O)c2ccc(NC(=O)c3cccc(OC(F)F)c3)cc2)nc(C)n1, the Potency was “inactive”.
For OCc1ccc(OCCCOc2cccc3cccnc23)cc1, the Potency was “inactive”.
In the case of COc1cc(/C=C/C(=O)OCC(=O)c2ccccc2)cc(OC)c1OC, the Potency is reported as “inactive”.
